HUVEC tox IL1B: HUVEC cytotoxicity counter-screen, IL-1B stimulated; hit rate 0.41% among 94,000; cell count reduction, % at 2 µM; HUVEC cell count loss, Hoechst imaging;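 active = cell count reduction more than 3 SD above the screen-wide mean, cut at about 70% in these data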;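 also: normalized per plate to untreated control cells as the no-loss baseline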
IL1B NFkB pot: enhances IL-1B driven NFkB nuclear translocation; HUVEC IL-1B NFkB p65 nuclear translocation imaging; activation, % at 2 µM; hit rate 0.3% among 94,000;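 active = activation above 40%, about the mean plus 3 SD, also judged a hit on visual image review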;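 also: percent activation is computed from the nuclear over cytoplasmic p65 intensity ratio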
Insulin prom inh: TRM-6 insulin promoter activity inhibition | hit rate 0.9% among 130,000 | AID 1273 | inhibition, % at 2 µM | TRM-6 cells (human fetal islet line), insulin promoter-eGFP reporter, imaging; reporter expression induced with tamoxifen;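 active = inhibition above the mean plus 3 SD, with well images judged a real hit on visual review, cut at about 60% in these data, passing the limit was not always enough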
IL1B NFkB inh: blocks IL-1B driven NFkB nuclear translocation in HUVEC cells | inhibition, % at 2 µM | AID 796 | hit rate 0.43% among 94,000 | HUVEC IL-1B NFkB p65 nuclear translocation imaging;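 active = inhibition above about 30% together with a positive call from visual inspection of the well image, limit read from the data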;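 also: nuclear over cytoplasmic p65 intensity ratio measured by imaging; 0% = IL-1B stimulated DMSO wells and 100% = unstimulated DMSO wells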
* = called active by the depositor; i = inactive; nt = no result given; ! = not active in a repeat. Shown are actives, neighbours in structure and some others; about 1.4% of the full set was active somewhere.

SMILES	HUVEC tox IL1B	IL1B NFkB pot	Insulin prom inh	IL1B NFkB inh
COc1ccc(-c2cc(-c3ccc(Br)cc3)nc3ncnn23)cc1OC	-2.0	18.8	-23.3	-18.8
CCOC(=O)C[n+]1c(C)sc2ccc(OC)cc21	-21.4	-43.3	-33.3	43.3*
CCCCCCCC#Cc1ccccc1/C=N/S(=O)c1ccc(C)cc1 (stereo not given)	nt	nt	38.1	nt
Cc1ccc(S(=O)(=O)NC(=O)c2ccc(-c3ccc(-c4ccccc4)cc3)o2)c(C)c1	nt	nt	66.7*	nt
COc1ccc(S(=O)(=O)N(CC(=O)N/N=C/c2cccs2)c2cc(C)cc(C)c2)cc1OC	-3.2	1.6	-33.3	-1.6
CC(=O)Nc1nc(N2C(=O)c3ccccc3C2=O)n(-c2ccccc2)n1	1.3	-8.7	76.3*	8.7
CC(=O)Nc1ccc(NC(=O)CSCCc2ccccn2)cc1	-6.7	-48.6	12.8	48.6*
COc1cccc(N2C(=O)N(c3ccccc3Cl)C3CS(=O)(=O)CC32)c1 (stereo not given)	-115.4	13.6	-7.4	-13.6
O=C1C2CCCN2C(=O)N1CCCCN1CCN(c2ccc(F)cc2)CC1 (stereo not given)	nt	nt	-8.3	nt
COCCNC(=O)C1=C(N)C(C(=O)Nc2ccc(C)c(S(=O)(=O)N3CCCCC3)c2)SC1=Nc1ccc(C)cc1C (stereo not given)	2.0	0.1	13.3	-0.1
Cn1c(=O)c2c(ncn2CC(=O)OCC(=O)NCc2ccccc2Cl)n(C)c1=O	nt	nt	-93.3	nt
CCOc1ccc2nc(SCC)[nH]c2c1	-20.0	-5.1	86.5*	5.1
Cc1ccc(S(=O)(=O)NNc2ccccc2)c(C)c1	nt	nt	34.5	nt
O=C(NCCCN1CCN(c2ccccc2F)CC1)Nc1ccccc1[N+](=O)[O-]	nt	nt	78.4*	nt
O=C1CC(NC23CC4CC(CC(C4)C2)C3)C(=O)N1c1ccc2c(c1)OCO2 (stereo not given)	-2.9	13.5	-13.5	-13.5
CCCCSc1nc(C)[nH]c1[N+](=O)[O-]	3.6	-8.3	75.0*	8.3
C=CCOc1nc(N2CCCC2)nc(N2CCCC2)n1	-4.0	-0.9	-12.0	0.9
CCSc1ccccc1C(=O)Nc1cc(C)on1	50.8	8.4	-4.8	-8.4
Cc1ccccc1OCC(=O)Nc1sc(C(=O)Nc2cccc(C)c2C)c(C)c1C#N	-32.6	7.4	nt	-7.4
Cc1ccc2nc(NC(=O)CNS(=O)(=O)c3ccc(Br)s3)sc2c1	-14.6	-5.2	nt	5.2
O=C(NC1CCCCC1)N1CCN(C(c2ccccc2)c2ccccc2)CC1	-9.0	4.2	-13.3	-4.2
Cc1nc2c3cc(F)ccc3n(Cc3ccc(F)cc3)c2s1	nt	nt	76.7*	nt
COc1cccc(C(=O)NC2=NCCS2)c1	-140.0	5.3	75.0*	-5.3
CC1CCc2c(sc3ncn(CCO)c(=O)c23)C1 (stereo not given)	nt	nt	35.0	nt
N#CCCN(C(=O)COC(=O)c1ccc(S(=O)(=O)Nc2ccccc2)cc1)c1ccccc1	nt	nt	-21.4	nt
SMILES	HUVEC tox IL1B	IL1B NFkB pot	Insulin prom inh	IL1B NFkB inh
Cc1[nH][nH]c(=O)c1C(c1cc2c(cc1Br)OCO2)c1c(C)[nH][nH]c1=O	nt	nt	66.7*	nt
COc1ccccc1CO/N=C/NC(=O)c1c(OC)ccnc1Oc1ccc(F)cc1	-24.7	-1.1	-12.5	1.1
CCCc1nc2ccccc2[nH]1	nt	nt	80.0*	nt
CC(=O)NC1C(=O)SC1(C)C (stereo not given)	-18.2	-8.5	87.5*	8.5
C=CCN(CC=C)CC(=O)Nc1ccc(S(N)(=O)=O)cc1	4.9	-42.2	-5.3	42.2*
Cc1nn(-c2ccccc2)c(C)c1/C=N/Nc1nc2ccccc2[nH]1	nt	nt	83.9*	nt
Cc1cc(C)c(C#N)c(SCc2ccccc2)n1	91.4*	-20.3	i	20.3
CC(C)N(C(=O)Cn1c(SCC(=O)NCc2ccc3c(c2)OCO3)nc2ccccc21)C(C)C	-12.4	2.6	-160.0	-2.6
O=C(Nc1ccccc1Cl)Nc1cccnc1Cl	nt	nt	18.8	nt
Cc1ccc2[nH]c3c(=O)n(N)c(C)nc3c2c1	nt	nt	93.8*	nt
c1ccc(-c2nc(CSc3nnnn3-c3ccccc3)cs2)cc1	9.7	-1.4	nt	1.4
CC1=NC(C)Cc2ccccc21 (stereo not given)	7.9	-1.3	nt	1.3
Cc1ccc2nc(NCCCO)[nH]c2c1	5.4	-2.5	78.4*	2.5
COc1ccc2nc(SCC(=O)N3CC(=O)Nc4ccccc43)c(C#N)cc2c1	11.8	-7.0	22.9	7.0
Cc1cc2c3c(c1)C1(SCC(=O)N1c1ccc(F)cc1)C(=O)N3C(C)(C)CC2C (stereo not given)	-12.2	-33.9	17.9	33.9*
Cc1nc(NCCc2ccccc2)c2oc3ccccc3c2n1	4.9	-4.2	68.8*	4.2
COC(=O)c1ccc(C)c(NS(=O)(=O)c2ccc(OC)cc2)c1	22.2	-17.0	100.0*	17.0
N#CCCN(C(=O)COC(=O)c1cccc(S(=O)(=O)Nc2ccc([N+](=O)[O-])cc2)c1)c1ccccc1	nt	nt	69.2*	nt
COc1ccc(NC(=S)NNC(=O)CCn2cc([N+](=O)[O-])cn2)cc1	nt	nt	88.2*	nt
Cc1nn2c(nc1=O)SCC(c1ccccc1)=N2	-35.6	22.5	81.6*	-22.5
Cc1nc2cc(NC(=O)N(C)c3ccc4ccccc4c3)ccc2o1	29.1	-1.4	70.7*	1.4
CCOC(=O)NCc1ccc(S(=O)(=O)Nc2c(C)cccc2C)cc1	3.5	5.6	-4.2	-5.6
CCOC(=O)Cc1csc(NC(=O)CSc2nc(N)c3c(C)c(C)sc3n2)n1	-17.3	2.3	100.0*	-2.3
N#Cc1ccc(CNc2cnccn2)cc1	93.7*	0.8	0.0	-0.8
COc1ccc(CCn2c(C)cc(C(=O)CCl)c2C)cc1OC	nt	nt	30.0	nt
SMILES	HUVEC tox IL1B	IL1B NFkB pot	Insulin prom inh	IL1B NFkB inh
Cc1cc(NC(=O)c2ccccc2-c2ccccc2C(=O)O)no1	nt	nt	64.3*	nt
COC(=O)CS(=O)(=O)c1ccsc1C(=O)Nc1ccc(F)cc1	nt	nt	63.6	nt
CCCNC(=O)NCCC12CC3CC(CC(C3)C1)C2	nt	nt	47.1	nt
CCOC(=O)Cc1csc(NC(=S)NC(=O)c2ccccc2C)n1	-30.9	-50.0	-26.1	50.0*
Cc1csc(NC(=O)c2ccccc2C(=O)O)n1	86.3*	-24.9	-6.9	24.9
Cc1ccc2[nH]c3c(=S)nc[nH]c3c2c1	nt	nt	77.8*	nt
CCc1ccc2[nH]c3nc(C)cc(C)c3c(=O)c2c1	nt	nt	81.5*	nt
CCCCCC(=O)Nc1ccc(S(=O)(=O)Nc2nccnc2OC)cc1	8.5	15.6	-36.4	-15.6
Cn1c(=O)n(C)c2cc([N+](=O)[O-])c(N3CCN(C(=O)c4ccccc4)CC3)cc21	-17.0	-12.0	10.0	12.0
COc1ccc2sc(NC(C)=O)nc2c1	-73.0	-17.4	78.6*	17.4
CC(C)(C)C(=O)CNS(=O)(=O)c1ccc(S(=O)(=O)NC2CCCC2)cc1	-28.4	-4.4	-28.6	4.4
Cc1csc(NC(=O)c2ccco2)n1	-24.2	43.6*	-18.9	-43.6
COc1ccc(-c2noc(CN(C(=O)c3cccs3)C(C)C)n2)cc1	4.2	-3.3	-8.3	3.3
O=C(O)C1CC=CCC1C(=O)c1ccccc1 (stereo not given)	8.7	3.7	65.6*	-3.7
Cn1c(=O)n(C)c2cc([N+](=O)[O-])c(N3CCN(C(=O)C(C)(C)C)CC3)cc21	nt	nt	71.4*	nt
COc1ccc(S(=O)(=O)Nc2ccc(F)c(Cl)c2)cc1OC	nt	nt	0.0	nt
CCC(c1nc2ccccc2c(=O)n1CCN1CCOCC1)N1C(=O)c2ccccc2C1=O (stereo not given)	-139.3	0.3	65.5*	-0.3
